Assay outcomes from PubChem BioAssay.
Shown is part of a subset that was picked to be rich in hits.
ERK EGF inh: qHTS Assay for Inhibitors of the ERK Signaling Pathway using a Homogeneous Screening Assay; Stimulation with EGF; 0.41% of 130,000 active; HEK293-V1b, EGF-stimulated phospho-ERK AlphaScreen; Potency, µM (highest dose often 11.5 µM), inactives show at the highest dose activity change, negative = inhibition, hits mostly inhibitors; active = well fitted inhibition curve with a large enough effect;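 also: plate controls were stimulated vehicle wells for no effect and unstimulated vehicle basal for full effect; nearly all actives have a fitted effect of over 55% in size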
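After overnight plating in 1% FBS, HEK293-V1b cells received test compound for half an hour, then a 5 min pulse of EGF (25 nM); ERK phosphorylation in lysates was read by bead-based AlphaScreen.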
Active calls of the source: *; [ ] = another dose, or the depositor's remark. Potency is read from the fitted curve at half-maximal effect.

SMILES	ERK EGF inh
N#Cc1ccccc1NC(=O)CN1CC=C(c2ccccc2)CC1	0%
C[C@@H](C(=O)OC1C[C@H]2CC[C@@H](C1)N2C)c1ccc(Br)cc1 (stereo partly specified)	-1%
CC(=O)c1c(C)n(Cc2ccccc2Cl)c2ccc(O)cc12	-7%
c1cc(CN2CC3(CCNCC3)C2)ccn1	3%
Oc1ccc2c3c1O[C@H]1c4[nH]c5ccccc5c4C[C@@]4(O)C(C2)N(CC2CC2)CCC314 (stereo partly specified)	16%
COc1ccc2c(c1OC)C(=O)O[C@H]2[C@H]1c2cc3c(cc2CCN1C)OCO3	-6%[25.7 µM]
Clc1ccc(COC(Cn2ccnc2)c2ccc(Cl)cc2Cl)cc1 (stereo unspecified)	28µM*
CCOC(=O)C1(CCc2ccccc2)CCN(Cc2ccc3c(c2)OCCO3)CC1	1%
O=C1NC(=O)C(=Cc2csc3ccccc23)C(=O)N1	-7%[57.5 µM]
CN1C(=O)C(=Cc2ccc(N(C)C)c([N+](=O)[O-])c2)C(=O)N(C)C1=O	-4%
Cc1ccccc1-n1c(/C=C/c2ccccn2)nc2ccccc2c1=O	-9%[57.5 µM]
Cc1cc(N2CCCCC2)ccc1C=C1C(=O)N(C)C(=S)N(C)C1=O	1%
CCC(C)n1c(C)cc(C(N)=O)c1C (stereo unspecified)	4%
CCOc1ccc(Cl)cc1CNCCc1ccc(F)cc1	-8%
C=C(C)CN1CC[C@]23c4c5ccc(O)c4O[C@H]2c2[nH]c4ccccc4c2C[C@@]3(O)C1C5	16µM*
CC(=NCCCO)c1c(O)[nH]c(=O)[nH]c1=O	-6%[57.5 µM]
CN1C(=O)c2ccccc2NC(=O)C1Cc1ccccc1 (stereo unspecified)	-16%[57.5 µM]
CCOC(=O)COc1ccc2c(c1)c(C(C)=O)c(C)n2Cc1ccccc1	4%
c1ccc(Cn2ccnc2)cc1	-12%[57.5 µM]
Cc1ccsc1C(=O)C1CCCN(Cc2sc(N(C)C)nc2Cl)C1 (stereo unspecified)	20µM*
Cc1ccsc1C(=O)C1CCCN(Cc2ccccc2O)C1 (stereo unspecified)	-5%
ClC1=C(Cl)C(Cl)=C(Cl)C1=C/C=C/c1ccccc1	11µM*
CCCCn1c(O)c(C(=O)/C=C/c2ccc3c(c2)OCO3)c(=O)[nH]c1=O	-1%[57.5 µM]
C[n+]1c(-c2ccccc2)cc(-c2ccc(Cl)cc2)cc1-c1ccccc1	5%
C=C1C(=O)O[C@H]2C[C@@H](C)[C@@H]3C=CC(=O)[C@@]3(C)C[C@H]12	1%[57.5 µM]
SMILES	ERK EGF inh
C#CCNc1ccncc1S(=O)(=O)NC(=O)NC(C)C	8%
O=c1[nH]c(O)c(N=Nc2ccc(SC(F)F)cc2)c(=O)[nH]1	-2%[57.5 µM]
c1ccc2c3c([nH]c2c1)C1(CCNCC1)NCC3	6%[57.5 µM]
Clc1ccc(CS[C@@H](Cn2ccnc2)c2ccc(Cl)cc2Cl)cc1	2%[25.7 µM]
c1ccc(-c2cc(-c3ccccc3)[n+](-c3ccccc3)c(-c3ccccc3)c2)cc1	22µM*
Cc1nn(Cc2ccccc2)c(Cl)c1C(=O)OC(C)C(=O)Nc1ccc(F)cc1Cl (stereo unspecified)	-4%
COc1ccc2c(c1OC)CN1CCc3cc4c(cc3[C@H]1C2)OCO4	5%[25.7 µM]
CCCCC(=O)N/N=C/c1c(O)n(CCCC)c(=S)[nH]c1=O	-7%[57.5 µM]
C=C(C)CN1CC[C@@]23c4c5ccc(O)c4O[C@H]2c2[nH]c4ccccc4c2C[C@]3(O)[C@@H]1C5	-12%
CC(C)OC1CCCC(O)C1CC(=O)O (stereo unspecified)	-6%[57.5 µM]
O=c1[nH]c(=O)n(Cc2ccc(F)cc2)c(O)c1/C=N/Nc1ccccc1	3%[57.5 µM]
O=C(CN1CCCCC1c1cccnc1)c1ccccc1 (stereo unspecified)	-10%
Cc1ccc(NC(=O)c2snnc2C)cc1Cl	-40%
C=CCN1C(=O)NC(=O)/C(=C/C=C/c2ccccc2)C1=O	22µM*
COC(=O)[C@]1(C)CC[C@@]2(C)CC[C@@]3(C)C4=CC=C5C(=CC(=O)C(O)=C5C)[C@@]4(C)CC[C@@]3(C)C2C1 (stereo partly specified)	14µM*
OCC[n+]1c2ccccc2nc2ccc(N3CCOCC3)cc21	14µM*
C=C1C(=O)O[C@H]2[C@H]1[C@H](OC(=O)CC(=O)O[C@@H]1C[C@@H](C)[C@@H]3C=CC(=O)[C@@]3(C)[C@H]3OC(=O)C(=C)[C@H]13)C[C@@H](C)[C@H]1C=CC(=O)[C@]12C	13%[57.5 µM]
